B1: uchl1_122_7443 (protein)
chain: MLTIEVKVSSSLSERTLEILKKYAEKLLENPKFEVKELSPGTKLLTITGELKDVSDEEILEIRNEALEEAGKDQSITPNERVSFGNALRTISRQVARALA
B2: uchl1_122_7440 (protein)
chain: MITIEIEVSSSLSEKGLEILAEAAKKLLDNAKIEVKEKSPSTKLITITGELKDLSEEEILEIENEALEEAGKDQSLTPNQRVSFGNALRRLAIQYAKAKA
B3: uchl1_122_7448 (protein)
chain: TVTVEVVGRREDIELIAAVIREVFAAAGIEVDVEIEELSPTTARLVVTIRAPPMTDAQVDATIAALAAAMARLVEEAGISRALAGIAFTRVERALRRAAA
B4: uchl1_122_7452 (protein)
chain: TETVEVVGRRKDIELIAAAIREVAAAAGWTADVEIEELSENTAKLTVTVTLPPVSDAAVDAAEAALEAAMRRLVEEEGLSRAFVGIATTRVIRAIRRAAA
B5: uchl1_143_7454 (protein)
chain: GMVHMEVEVIHIEVSEEDTPEEIREKIMEAMKKAVEKGKAIRIIITVPPDANKRLMVNTTARRAAREFAQEYKDKLKYLEIYARDKETGKEDLIAEIINP
B6: uchl1_122_7441 (protein)
chain: MVTIEVEVSSSLSPEALAILAEAAAELLEDARVEVRELSPSTLLITITGRLKDLSPEEIREIENRALERLGRDQSLTPNQRVSAGNALRRLARQYARAKA
B7: uchl1_122_7434 (protein)
chain: MITIEVDVSSSLSPEVLEIIKEFASRLLDNAEFEEEELSPGTRRLTITGELKDVSDEEILEIENEALERASKLQTLTPNERVSFGNALRRIARAVAKARA
B8: uchl1_122_7438 (protein)
chain: MLTIEVDVTSSLSPEGLEILKEYVSKLLDNPKFEEELVSPGTLRLIFTGELKDLTEEEIREIENEALEKAGANQSLTPNQRVSFGNAVRRIARQVAKARA
B9: uchl1_122_7433 (protein)
chain: MITIEVEVTSSLSPEALAILKEYAARLLDNAEFKEEKLSPGTLLLTVTGELKDVTDEEILAIENEALERASKMQTLTPNQRVSFGNALRRIARAVAKALA
B10: uchl1_122_7427 (protein)
chain: TATVEVVGRRETIETIAEIIREVAAEHGLEVEVRIEELSPTTARLVVTVRVPPISDEELAAFERALEERMARAVEEKGLSRAEVGIATTKVIRAVRRANA
B11: uchl1_122_7428 (protein)
chain: METVEVVGRRRAIEAFAEIVREVAAEHGIAVEVEIEELSPTTARLTITFDVPPISDEELAAFEEDLARRVAEAVRELGLSPAEFGIAYTKVVRAVRRANA
B12: uchl1_122_7444 (protein)
chain: MLTVEVLVSSSLSEEVLEILEEYASKLLEDLEVEKKKVSPGTILITFTGELKDVSEEEIREIREEALERLSKLQNLTPNEKVSFGNALRRIERQVMQAKK
B13: GBRAPL2_93_7425 (protein)
chain: NEVKVTIKHLVDGELVKEEERTVSVEEAKELIKKKLEEAIAAGNKVIIEIDDEDTGWSFGDYVTDEEQAKKALERAKEILEDLAAEGKKVEVEIVIEKIT
B14: uchl1_122_7451 (protein)
chain: SETVEVVGRRRDIELIAEAIKEVFEKFGVKVEVEIEELSPTTAKLTVTITVPPISDEELEALLAALEEAMRRLVEEEGVPRATAGLAYSRTARAVKRAAA
B15: GBRAPL2_93_7423 (protein)
chain: MKVKVTVIELENGEVVRREERELSVEEAKELIRELLAEAIAAGNRVIIEIYDKETGWTFGYYAEDEEQAEKAYERTSEVLEDLAAEGKEVEVTITIERLE
B16: uchl1_122_7436 (protein)
chain: MITIEVLVTSSLSPEGLAIIKDYAAKLLKDAEFKEEEVSPGTLLLTITGELKDVSDEEILEIRREAEERASKNQNLTPNERVSFGNALRRIARAVAKAKA
B17: uchl1_122_7435 (protein)
chain: MITVEVLVTSSLSPAVLAIIKEYASRLLDNAEFELRRVDPGTLLLTVTGELKDVSDEEILAIRREAEERAAKDQTLTPNQRVSFGNALRRIARAVAKALA
B18: uchl1_122_7426 (protein)
chain: METVEVVGRRETIEALAELIREVAAEHGIEVEVRIEELSPTTARLVVTIRVPPISDEELDALIADLEARAAALVEEKGLPRAEVGIATTKIIRAIRRAAA
B19: GBRAPL2_93_7424 (protein)
chain: NKVELIVKYLENGKLVKEEREVVSVEEAKAKIEELLKEAVENGEKVSIEIEDKDTGWVFGDYVENEEQAKKALERAKEILEDLAEEGKEVEVTIVIEKIT
B20: uchl1_122_7429 (protein)
chain: MVRVEVVGRRRTVEALAEVIREVAARHGIDVRVEIEELSPTTARLVVDIRVPPMSDAALEAALADLERRAAELVERLGLSRAEVGIATTRIVRGIRRAAA
B21: uchl1_122_7430 (protein)
chain: TVTVEAVGRRETMETLAAVITEVLTAAGLTVEVRIEELSPTTARLTVTISGAPLSDAEVDALIEELRRRAAEAVERLGLDRATVGLAVGRVERGVRRLAA
B22: uchl1_122_7447 (protein)
chain: TVTVEVVGRRADIEAIAAVIRAVFAAAGIKVDVEIEELSPTTAKLTVTITVPPVTDEQVDATIAALAAAMAALVEAEGISRALAGIAFTRVERALRRAAA
B23: uchl1_122_7432 (protein)
chain: AETVTVIVPKEAAPIIVEVLKEVMAEHGATVEVELEELSENTVKITITIDTSGLTEEQVDAAVADLEERMAERFKEAGINSADAKNAVGRIARAIRRAGA
B24: uchl1_122_7431 (protein)
chain: MKTVTVVVRKKDAPILIEIVREVAAEAGMKVEIEEEELSPNVVKLTITIDTTGLTEEQVEAAVEALERRVAEAMKETGSKSTDLRIAVGKIARAIRKAHA
B25: uchl1_122_7446 (protein)
chain: MLTVEVLVSSSLSERVLEILEEYAAALLDNLEVEREEVSPGTRLLTFTGELKDVSEDEIRAIREEALARLAELQDLTPNEKVSFGNALRRIERQVMAARR
B26: uchl1_122_7442 (protein)
chain: MLTIEVDVASSVSERTLEILKEYAEELLEDAEFSVEKKSPGTKLLTIKGKLKDVSDDEILEIENKALERAGKDQSITPNERVSFGNALRKIARQVARARA
B27: uchl1_122_7439 (protein)
chain: MLTIEVDVTSSLSPEGLAILREYASELLDNPEFEEELVSPGTLRLTFTGELKDLTPEQIREIANRALARAGADQSLTPNERVSLGNAIRRIARQVARARA
B28: uchl1_122_7437 (protein)
chain: MITIEVLVSSSISEKVLEIIKKFASKLLKNPKFKIEQVSPGTLKITITGELKDVSEEEIREIYNEALEELGKLQDITPNEKVSANTALRKIARDVARARR
B29: uchl1_122_7449 (protein)
chain: TETVEVVGRRADVEAIAATIRAVFASHGLTVDTTITELSPTTARLTVTVTLPPISDAQVAALEAALEAAMAALVEREGISRAFAGIATTRVIRAVRRAAA
B30: uchl1_122_7450 (protein)
chain: SETVEVVGRREALEAIAAAIREVLAAFGAEVEVRIEELSPNTARLTVTIRLPPISDARLAELLEALEAAMRRLVEERGVPAATAGLAYSRVARAIRRAAA
B31: uchl1_122_7445 (protein)
chain: MLTVEVLVSSSMSPEVLAILEEYASRLLDDLEVEREKVSPGTVLLTFRGRLKDVSEEEIRAIREEALARLAKLQDLTPNEKVSFGNALRRIERQVMRARR
B32: uchl1_122_7453 (protein)
chain: TETVEVVGRRRDVEILAAVIREVFAAAGWTAEVTIEELSPTTARLVVTVTLPPASDEAVDALVAALEAAFREAVEKEGISRAFAGIAYTRVARAVRRAAA

target: UCHL1, P09936; test: median log2 fold change of GCK-ALFA target abundance (FLAG IP / Myc IP barcode read proportion) (log2 ratio); each designed protein is fused to an ALFA-tag nanobody in HEK293 cells to bring the named protein to FLAG-tagged glucokinase (GCK); Myc marks an untargeted standard; higher = target protein stabilised (more abundant); conditions: target protein: 3xFLAG-MCP-GCK-ALFA reporter; HEK293 landing pad (RPLP)
Sequence (P09936 whole entry, looked up, the tested form may be a part): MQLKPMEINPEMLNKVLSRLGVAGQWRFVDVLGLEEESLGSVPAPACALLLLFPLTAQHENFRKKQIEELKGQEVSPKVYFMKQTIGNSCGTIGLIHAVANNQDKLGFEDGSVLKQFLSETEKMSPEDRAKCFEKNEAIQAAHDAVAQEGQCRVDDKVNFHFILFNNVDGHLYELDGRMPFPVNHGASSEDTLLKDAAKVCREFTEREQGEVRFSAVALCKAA
Summary of the method: (§1)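 An ALFA-nanobody-fused binder library was recombined into HEK293 landing-pad cells and induced with 2 μg mL^−1 doxycycline. Cells were transfected with a plasmid expressing a FLAG-tagged target and a Myc-tagged standard. After 48 h, lysates underwent anti-FLAG and anti-Myc immunoprecipitation, and circular RNA barcodes were reverse transcribed, amplified and sequenced. Target abundance is the per-binder median log2 ratio of FLAG to Myc barcode read proportions. Barcodes needed ≥10^−7 proportion in both replicates, binders ≥3 barcodes per replicate, and a 10^−6 pseudocount was added; the two replicates were pooled.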

In order of falling “median log2 fold change” value:
1. B23  0.325
2. B8  0.324
3. B10  0.284
4. B26  0.271
5. B18  0.214
6. B7  0.213
7. B6  0.185
8. B29  0.184
9. B4  0.163
10. B1  0.153
11. B2  0.144
12. B30  0.143
13. B21  0.13
14. B20  0.096
15. B27  0.0949
16. B12  0.0563
17. B3  0.0437
18. B9  0.0352
19. B16  0.0349
20. B11  -0.0204
21. B31  -0.026
22. B32  -0.0277
23. B17  -0.0374
24. B28  -0.0419
25. B5  -0.0697
26. B22  -0.15
27. B24  -0.183
28. B25  -0.238
29. B14  -0.77

target: GABARAPL2, P60520; test: as above; conditions: target protein: 3xFLAG-MCP-GCK-ALFA reporter; HEK293 landing pad (RPLP)
Sequence (P60520 whole entry): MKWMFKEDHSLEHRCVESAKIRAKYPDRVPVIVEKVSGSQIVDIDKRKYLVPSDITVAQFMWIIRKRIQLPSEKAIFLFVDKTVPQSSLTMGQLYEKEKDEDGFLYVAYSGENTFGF
Summary of the method: as §1

In order of falling “median log2 fold change” value:
1. B19  0.137
2. B15  -0.302
3. B13  -0.332
